In all, about 310,000 compounds went through this assay and about 14,000 (4.5%) showed an effect of 50% or more. The effect is printed as a negative number. For the sample, strong results were picked, then their nearest neighbours and some compounds at random.
Each compound was assayed against human ether-à-go-go-related gene (hERG) potassium channel (human, UniProt Q12809) (assay: primary screen, population patch clamp on CHO cells stably expressing hERG; higher = less effect of the substance).
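Also: peak tail current of the secondary pulse compared with the same well before compound.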

Sequence of human ether-à-go-go-related gene (hERG) potassium channel (Q12809 whole entry, looked up): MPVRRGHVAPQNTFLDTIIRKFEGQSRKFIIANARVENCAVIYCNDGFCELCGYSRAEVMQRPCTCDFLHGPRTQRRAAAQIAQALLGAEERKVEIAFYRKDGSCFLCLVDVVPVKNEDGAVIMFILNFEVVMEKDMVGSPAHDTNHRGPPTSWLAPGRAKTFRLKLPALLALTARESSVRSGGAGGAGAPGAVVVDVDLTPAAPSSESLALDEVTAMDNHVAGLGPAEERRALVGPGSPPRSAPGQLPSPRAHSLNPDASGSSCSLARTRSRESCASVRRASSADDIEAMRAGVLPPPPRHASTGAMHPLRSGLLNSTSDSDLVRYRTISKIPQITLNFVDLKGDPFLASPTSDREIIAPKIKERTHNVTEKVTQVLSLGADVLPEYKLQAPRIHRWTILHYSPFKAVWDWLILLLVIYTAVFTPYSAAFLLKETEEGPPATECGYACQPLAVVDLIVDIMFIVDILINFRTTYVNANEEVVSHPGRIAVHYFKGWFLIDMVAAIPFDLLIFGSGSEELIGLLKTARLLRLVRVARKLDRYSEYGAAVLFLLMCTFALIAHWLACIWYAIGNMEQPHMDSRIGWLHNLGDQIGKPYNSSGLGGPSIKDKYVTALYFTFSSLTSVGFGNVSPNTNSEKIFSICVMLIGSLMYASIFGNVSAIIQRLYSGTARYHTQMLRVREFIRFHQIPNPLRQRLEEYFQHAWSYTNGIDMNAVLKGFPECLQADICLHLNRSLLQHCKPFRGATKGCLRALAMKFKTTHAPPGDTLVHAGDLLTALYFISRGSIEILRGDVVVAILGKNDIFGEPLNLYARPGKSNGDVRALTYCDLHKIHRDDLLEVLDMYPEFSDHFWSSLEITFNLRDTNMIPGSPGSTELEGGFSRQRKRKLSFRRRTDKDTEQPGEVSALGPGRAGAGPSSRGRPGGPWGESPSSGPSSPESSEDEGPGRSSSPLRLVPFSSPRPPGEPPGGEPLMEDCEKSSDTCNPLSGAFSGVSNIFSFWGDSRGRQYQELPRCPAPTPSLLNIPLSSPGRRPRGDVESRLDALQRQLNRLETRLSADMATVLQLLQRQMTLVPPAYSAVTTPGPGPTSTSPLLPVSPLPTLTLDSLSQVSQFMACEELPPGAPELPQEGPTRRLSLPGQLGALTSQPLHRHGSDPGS

Row | Structure (SMILES) | hERG current change (%, negative = inhibition) at 10uM [%]
1 | COc1cc(C(=O)NCCNc2nc3ccc(C)cc3cc2C#N)cc(OC)c1OC | -4.74
2 | O=[N+]([O-])c1ccc(S(=O)(=O)NCCCc2ccccc2)cc1 | -64.6
3 | S=C(NCc1ccccc1)N1CCN(C(=S)NCc2ccccc2)CC1 | 12.9
4 | CCN(CC)c1nc(Nc2ccccc2)nc(Oc2ccc(=O)[nH]n2)n1 | -14.2
5 | COc1ccc(CNC(=O)C2=CC(c3ccc(C)cc3)=NS(=O)(=O)N2C)cc1 | -9.69
6 | Cc1ccc(S(=O)(=O)N2CCC(c3nnc(SCCN4CCCC4)n3C)CC2)cc1 | 17.7
7 | CC(C)CCN1CCN(Cc2ccsc2)CC1CCO (stereo not shown) | -6.33
8 | CCOC(=O)N1CCC(N2C(=O)c3ccccc3C2Nc2ccccc2)CC1 (stereo not shown) | -9.74
9 | Clc1ccc(-c2nc3ccncc3[nH]2)cc1 | -17.3
10 | COCCCNC(=O)CCn1nc(-c2ccc(Cl)cc2)ccc1=O | -27.9
11 | COc1ccc(NC(=O)c2csc3c2CCCCC3)c(OC)c1 | -6.93
12 | OCCC1CN(C2CCC2)CCN1Cc1ccc(F)c(F)c1 (stereo not shown) | 5.12
13 | COc1ccc(-n2c(Cc3cccn3C)nnc2SCC(=O)Nc2cc(Cl)ccc2OC)cc1 | -97.9
14 | CCOC(=O)c1cnn(-c2ccccc2)c1NC(=O)CSc1nnc(-c2cccs2)n1CC | -69.5
15 | O=C(NCCc1ccccc1)C1CCN(S(=O)(=O)c2cccnc2)CC1 | 12.9
16 | COc1ccc(Cc2nnc(N)s2)cc1 | 15.3
17 | C/C(=C\c1ccccc1F)C1Nc2cccc3cccc(c23)N1 | 13.1
18 | CCOC(=O)C1(Cc2cccc(OC)c2)CCN(Cc2cccc3c2OCO3)CC1 | -39.4
19 | N#C/C(N)=C(/C#N)N=Cc1cccc(Cl)c1 | 4.99
20 | CCN1CCN(Cc2ccc(NC(=O)Nc3ccccc3Cl)cc2)CC1 | -22.8
21 | CCSCCc1nnc(NC(=O)Nc2cccc(C(F)(F)F)c2)s1 | 15.2
22 | c1ccc(CSc2nnc3ccc(-c4ccncc4)nn23)cc1 | -58.3
23 | CC(OC(=O)Cn1cnc2c1c(=O)n(C)c(=O)n2C)C(=O)NCc1ccccc1 (stereo not shown) | 3.36

Row | Structure (SMILES) | hERG current change (%, negative = inhibition) at 10uM [%]
24 | CCCn1c(C)c(C(=O)OCC)c(O)c(-c2ccccc2)c1=O | 19.5
25 | CC(Oc1ccccc1)C(=O)N1CCC2(CC1)Oc1ccc(F)cc1C(=O)C21CC(c2cccnc2)=NO1 (stereo not shown) | -20.5
26 | CCOc1ccc(C2=CSC3=NCCN23)cc1 | -4.08
27 | COc1cc(S(=O)(=O)N2CCCCC2)ccc1NC(=O)c1ccccc1Cl | -24.6
28 | COc1ccc(C2C(C#N)=C(N)Oc3c2c(-c2ccccc2)nn3-c2ccccc2)c(OC)c1OC (stereo not shown) | -1.15
29 | COc1ccccc1OCCC(=O)OCC(=O)Nc1cc(S(=O)(=O)N(C)C)ccc1Cl | -6.26
30 | CCn1c(SCC(=O)Nc2ccc(NC(=O)c3ccco3)cc2)nnc1-c1cccs1 | 11.9
31 | CCCCN(C)CCCNC(=O)CCn1nc(-c2ccccc2)ccc1=O | -52.9
32 | CCN(CC)CCOc1nc(C)nc2c1oc1ccccc12.Cl | -64.6
33 | Cc1nn(CCC(=O)O)c(C)c1C | 5.72
34 | S=C(Nc1ccc(Cl)cc1)NC1CC2CCC(C1)N2Cc1ccccc1 (stereo not shown) | -66.1
35 | Cc1ccc(NC(=O)CC2S/C(=N/N=C3/NC(=O)CS3)NC2=O)cc1 (stereo not shown) | 19.5
36 | COc1ccc(NC(=O)NCCN2CCN(c3ccc(C)cc3)CC2)c(Cl)c1 | -8.96
37 | COc1cc(CN(C)CCc2ccccc2)ccc1OCc1ccccc1 | -72
38 | COc1ccc(N2CCN(C(=O)CCC(=O)NNc3nc4ccccc4c4nc(C)nn34)CC2)cc1 | -29.1
39 | COC(=O)[C@H](C)NC(=O)NCc1ccccc1 | 1.58
40 | CCCC(NC(=O)COc1cc2c(c3oc(=O)cc(C)c13)CCC(C)(C)O2)C(=O)O (stereo not shown) | 18.4
41 | COCCn1nnnc1C(c1ccccc1OC)N1CCN(c2ccccc2)CC1.Cl (stereo not shown) | -4.6
42 | COc1ccc(/C=C/C=N/NC(=O)COc2ccc(OC)cc2)cc1 | 1.85
43 | Nc1n[nH]c(N)c1N=Nc1ccc(Cl)cc1Cl | 19.1
44 | Cl.O[Si](CCCN1CCCCC1)(c1ccc(F)cc1)C1CCCCC1 (stereo not shown) | -54.3
45 | CCN(CC(=O)Nc1c(F)cccc1F)C(=O)c1ccc2c(c1)S(=O)(=O)N=C1CCCCCN12 | 9.69
46 | N#CC1=C(N)OC(c2ccccc2)=C(C#N)C1c1ccc2c(c1)OCO2 (stereo not shown) | 14.3

Row | Structure (SMILES) | hERG current change (%, negative = inhibition) at 10uM [%]
47 | CCOc1ccc(N(CC(=O)Nc2ccccc2C(=O)N2CCCC2)S(C)(=O)=O)cc1 | 2.43
48 | Cc1[nH]c(C)c(S(=O)(=O)N2CCN(c3ccc(Cl)cc3)CC2)c1C(=O)N1CCCC1 | -66.4
49 | Nc1cccc(S(=O)(=O)Nc2ccccc2)c1 | 25.5
50 | Cc1cc(C)n(-c2nc3ccccc3c(=O)n2OCCOc2ccccc2)n1 | -1.88
51 | O=C(CSc1nnc(CNC(=O)c2ccco2)o1)Nc1ccc(OC(F)(F)F)cc1 | -52.6
52 | Cc1cccc(Cn2c(C(=O)OC(C)C)cc3c2ccn3C)c1 | 6.07
53 | CC(Cc1ccccc1)NC(=O)c1cc([N+](=O)[O-])ccc1Cl (stereo not shown) | -4.69
54 | COc1ccc(CN2CCN(C(=O)c3ccc(F)cc3)CC2)c(OC)c1.O=C(O)C(=O)O | -44.3
55 | C=CCn1c(Cc2csc(N)n2)nnc1SCC(=O)OCC | -0.614
56 | Cc1nn(Cc2ccccc2)c(C)c1NC(=O)Cn1nc([N+](=O)[O-])c(Cl)c1C | -10.4
57 | Cl.Fc1ccc(C(c2nnnn2Cc2cccs2)N2CCN(C3CCCC3)CC2)cc1 (stereo not shown) | -67.4
58 | CCC(=O)Nc1nc2ccc(NC(=O)c3cc(OC)c(OC)c(OC)c3)cc2s1 | -9.76
59 | O=C(CNC(=O)c1ccco1)NCC(=O)OCc1ccc(C(=O)Oc2ccc(Cl)cc2)cc1 | 9.73
60 | COC(=O)c1sccc1NC(=O)CC1C(=O)NCCN1C(=O)c1ccc(N(C)C)cc1 (stereo not shown) | 7.57
61 | O=C(O)c1cc2n(n1)C(C(F)(F)F)CC(c1ccco1)N2 (stereo not shown) | 22.2
62 | Cc1cc(C)c(OCC(O)CN2CCN(c3ccccn3)CC2)c(C)c1.Cl (stereo not shown) | -58.3
63 | CCCN1CCN(C(=O)CCc2nnc3ccc(N4CCN(c5cccc(OC)c5)CC4)nn23)CC1 | -54.9
64 | Cn1cccc1C(=O)NC(=O)COC(=O)CCNS(=O)(=O)c1cccc(C(F)(F)F)c1 | -52.4
65 | Cn1nc(C(=O)OCc2ccc(F)cc2)c2ccccc2c1=O | 3.57
66 | CC1=C(C(=O)OCC(Cl)(Cl)Cl)N2C(=O)C(NC(=O)Cc3ccccc3)C2SC1 (stereo not shown) | 15.5
67 | CCOc1ccc(NC(=O)Nc2ccon2)cc1 | 16.7
68 | COc1ccc(C2c3ccc(O)cc3Oc3ncn4nc(-c5ccco5)nc4c32)cc1OC (stereo not shown) | 22.8
69 | COc1cccc(C(=O)Nc2nnc(-c3ccccc3)s2)c1OC | 4.52

Row | Structure (SMILES) | hERG current change (%, negative = inhibition) at 10uM [%]
70 | Cc1cc(C)cc(NC(=O)COC(=O)CN=C2NS(=O)(=O)c3ccccc32)c1 | 15.6
71 | CC(C)c1nnc(NC(=O)CCC(=O)NCc2ccccc2Cl)s1 | 11.2
72 | CCOc1ccc(-c2nnn(CC(=O)c3cc(OC)ccc3OC)n2)cc1 | -7.91
73 | COc1ccc(Cn2nnnc2C(c2cc3cc(C)ccc3[nH]c2=O)N2CCOCC2)cc1 (stereo not shown) | -50.2
74 | O=C(O)c1ccc(Cl)c(S(=O)(=O)N(Cc2ccccc2)c2ccccc2)c1 | 7.76
75 | CCN(CC)CCCNc1oc(/C=C/c2ccccc2)nc1C#N | -71
76 | OCCC1CN(Cc2cccc(C(F)(F)F)c2)CCN1Cc1ccccc1 (stereo not shown) | -46.2
77 | CCn1c(SC(C)C(=O)N2CCOCC2)nc2sc(C)c(C)c2c1=O (stereo not shown) | 3.37
78 | CC(C)C(=O)Nc1nnc(SCc2cccc(F)c2)s1 | -8.88
79 | Cc1cc(N2CCCCC2)n2nc(C)c(-c3ccccc3)c2n1 | 13.3
80 | CC(=O)NCCC(=O)N1CCCC(C(=O)c2ccc3c4c(cccc24)CC3)C1 (stereo not shown) | -18.5
81 | COc1ccc(N2CCN(CCCNC(=O)C(=O)c3c[nH]c4ccccc34)CC2)cc1 | -69.7
82 | CCOC(=O)c1ccc(NS(=O)(=O)c2cc3c4c(c2)CCN4C(=O)CC3)cc1 | -9.74
83 | COc1ccc(NC(=O)CSc2nnc(Cc3cccn3C)n2-c2ccc(OC)cc2)cc1 | -21.2
84 | CCS(=O)(=O)C1=NSC2=NC(=O)/C(=C\c3ccc(OC(=O)c4ccco4)c(OC)c3)C(=N)N21 | 8.51
85 | O=C(Nc1ccccc1)/C(=C\c1cccs1)NC(=O)c1ccccc1 | 9.9
86 | Cc1cc2c(c(=O)o1)C(c1cccs1)C(C#N)=C(N)O2 (stereo not shown) | 4
87 | O=C(CCS(=O)(=O)Cc1ccccc1F)NCCCN1CCCCC1 | 8.31
88 | O=CN1CCN(C(=O)CN2C(=O)c3ccccc3C2=O)CC1 | 10.5
89 | O=C(c1ccc(CS(=O)Cc2ccccc2Cl)o1)N1CCN(c2ccccn2)CC1 (stereo not shown) | -5.66
90 | COC(=O)c1c(NC(=O)C(C)C)sc2c1C(C(=O)OC)CC2 (stereo not shown) | 11.8
91 | COc1ccccc1N(Cc1ccccc1)S(=O)(=O)c1cccc(C(=O)NC2CC(C)(C)NC(C)(C)C2)c1 | -73.4

— paper PMC4336329 (PLoS ONE, 2015)
